According to PubChem BioAssay:

Assay: probe aShh binding to arrayed compounds – biochemical, biotinylated probe, 635/667 nm fluorescence, primary screen (AID 1114);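 further: probe is biotin-labelled aShh protein from a stem cell growth factor screen; measures binding of labelled protein to compounds printed on the slide; score merges feature fluorescence at 667 nm with signal-to-noise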
Details: small-molecule microarray, higher = more signal

Row | Compound | composite z-score
1 | C=CCN1C(=O)[C@@]2(Cc3ccccc3)N=C(c3ccc(OCCCO)cc3)O[C@H]2c2ccccc21 | 0.0469
2 | CC(=O)Nc1ccc([C@H]2[C@H](C)CC[C@H]3C(=O)N4[C@@H](CC[C@@H](C)[C@@H]4c4ccc(NC(C)=O)cc4)C(=O)N32)cc1 | 0.168
3 | COc1cc2c(cc1OC)CN(C(=O)[C@@H]1[C@H]3C(=O)O[C@H](c4ccccc4)[C@H](c4ccccc4)N3[C@H](c3ccccc3OCCO)[C@@]13C(=O)Nc1ccccc13)CC2 | -0.0213
4 | CCOC(=O)C[C@H]1[C@H](OC(=O)Cc2ccc3c(c2)OCO3)[C@@H](NC(=O)c2ccc3ccccc3c2)c2cc(OCCCO)ccc2N1C(=O)Cc1ccc(OC)cc1 | -0.367
5 | CO[C@@H]1COC(=O)[C@H](C)NC(=O)CC=C[C@@H](C)[C@H](OC)COC(=O)[C@H](C)NC(=O)CC=C[C@H]1C | -0.223
6 | CO[C@H]1COC(=O)CC=C[C@H](C)COC(=O)[C@@H](OCc2ccccc2)C=C[C@@H]1C | -0.283
7 | CCCC[C@@H]1C[C@H]1[C@@H](NC(=O)c1ccccc1)c1ccccc1C(F)(F)F | 0.204
8 | CO[C@@H]1COC(=O)[C@H](C)NC(=O)CC=C[C@@H](C)[C@H](NS(=O)(=O)c2ccc(C)cc2)COC(=O)CC=C[C@@H]1C | -0.138
9 | CC(=O)NCCCC[C@@H]1NC(=O)[C@H]2C[C@@H](C(=O)NCCCCCCN(C)C)[C@@H](c3cccc(OCCO)c3)N2C1=O | 0.323
10 | NC(=O)NCC#Cc1ccc2c(c1)[C@]1(C(=O)N2)[C@H](c2ccccc2OCCO)N2[C@H](c3ccccc3)[C@H](c3ccccc3)OC(=O)[C@H]2[C@@H]1C(=O)N1CCN(c2ncccn2)CC1 | 0.399
11 | C[C@]1(C(=O)NCc2ccccc2)c2ccccc2C(=O)N(Cc2cc(C(F)(F)F)cc(C(F)(F)F)c2)[C@H]1c1ccc(CO)cc1 | 1.39
12 | C=C(COC)/C(=C/C[C@@H](OC(C)=O)c1cccc(OCCO)c1)c1cc(C(=O)OC)ccc1OC | -0.0289
13 | COC(=O)[C@H]1[C@@H]2COc3ccccc3[C@H]2N[C@H]1C(=O)OC | -0.0626
14 | CCc1cccc(NC(=O)O[C@H]2[C@H](OC(=O)Nc3ccccc3)[C@@H](OC(=O)Nc3ccccc3)[C@@H](OC)O[C@@H]2CO)c1 | 0.19
15 | C=CCN1C(=O)[C@]2(O[C@H](CCn3cc(CCO)nn3)[C@@H]([Si](C)(C)c3ccc(OC)cc3)[C@@H]2C)c2cc(NC(=O)c3ccc(OC)cc3)ccc21 | 0.166
16 | C=C(COC)/C(=C/C[C@H](OC(C)=O)c1ccc(OCCO)cc1)c1cnc2ccccc2c1 | 0.261
17 | [N-]=[N+]=NCc1ccccc1C[C@]1(C(=O)N2CCCCC2)N=C(c2ccc(OCCCO)cc2)O[C@H]1c1ccccc1CN=[N+]=[N-] | 0.503
18 | CO[C@H]1O[C@H](CO)[C@@H](OC(=O)Nc2ccccc2)[C@H](OC(=O)Nc2ccc3c(c2)OCO3)[C@@H]1OC(=O)Nc1ccc2c(c1)OCO2 | 0.151
19 | CCOC(=O)C1=C[C@@H](c2ccccc2)N(S(=O)(=O)c2ccc(C)cc2)[C@H]1c1ccc(F)cc1 | 0.0929
20 | CCCC=C(CCC)[C@@H](NC(=O)c1ccc(C(F)(F)F)cc1)c1ccccc1 | 0.213
21 | COC(=O)C[C@H]1O[C@]2(C(=O)N(Cc3ccccc3)c3ccc(I)cc32)[C@@H](C)[C@@H]1[Si](C)(C)c1ccc(OC)cc1 | 0.0062
22 | CCC(=O)[C@]12O[C@@]3([C@@H]4C(=O)OCC[C@@H]41)N(CC)C(C)=C(C(=O)OC)[C@@H](c1ccccc1)N3C2=O | 0.227
23 | COCCOC(=O)N1C(=O)[C@@]2(c3cc(C#CC4=CCCCC4)ccc31)[C@H](c1ccc(O)cc1)N1[C@H](c3ccccc3)[C@H](c3ccccc3)OC(=O)[C@H]1[C@@H]2C(=O)N1CCCCCCC1 | 0.332
24 | O=C(CS)NCCCCCNC(=O)[C@H]1C[C@H]2C(=O)N3CCC[C@H]3C(=O)N2[C@H]1c1ccc(O)cc1 | 0.046
25 | CSCC[C@@H]1NC(=O)CC=C[C@@H](C)COC(=O)[C@H](CCSC)NC(=O)CC=C[C@@H](C)COC1=O | 0.0756
26 | COCCOC(=O)N1C(=O)[C@@]2(c3cc(C#CCNC(N)=O)ccc31)[C@H](C(=O)N1CCCCCCC1)[C@H]1C(=O)O[C@H](c3ccccc3)[C@H](c3ccccc3)N1[C@@H]2c1ccccc1OCCO | 0.46
27 | O=C1O[C@H](c2ccccc2)[C@H](c2ccccc2)N2[C@H]1[C@@H](C(=O)Nc1nc3ccccc3s1)[C@]1(C(=O)Nc3ccc(C#CC4(O)CCCCCC4)cc31)[C@H]2c1ccc(O)cc1 | -0.203
